A number with no mark means an inactive call. Inconclusive results are not listed. Entries that show only a call come without a potency. Activity calls are given as the source filed them. Calls follow the shape of the dose curve; as a rule, active = well fitted curve in the direction sought with a large enough effect; inconclusive = small, poorly fitted or top-dose-only effect, or another doubt; inactive = no such curve, though single readings can be large; an effect the other way counts as inactive or inconclusive.
Experiments:
[1] = target: Lysine-specific demethylase 5B (Homo sapiens) (UniProt Q9UGL1); test: Optimization screen for KDM5B Histone Demethylases FDH coupled qHTS against the LOPAC library (AID 1347166); also: potency is read from the fitted curve at half-maximal effect
Procedure, shortened: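 KDM5BDeltaAP (200nM final) preincubated 10 min with compound, then 12.5uM H3K4Me3, 25uM a-ketoglutarate, ascorbate, Fe(II), NAD+ and FDH added; 50mM HEPES pH 7.5, 0.01% Tween-20. NADH fluorescence (340/450 nm) change over 30 min, room temperature.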

[2] = qHTS to identify inhibitors of the type 1 interferon - major histocompatibility complex class I in skeletal muscle: primary screen against the NCATS LOPAC collection (AID 1347405);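 also: lytic HiBiT luminescence reporting HLA-B protein level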
Procedure, shortened: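 CRISPR-engineered immortalized human myoblasts (C25cl48) with HiBiT fused to endogenous HLA-B*08:01, stimulated with 4 ng/ml IFN-beta. LOPAC compounds tested as a 7-point 1:4.3 titration (top 46 uM final), 24 h at 37 C; lytic HiBiT luminescence read.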

[3] = qHTS to identify inhibitors of the type 1 interferon - major histocompatibility complex class I in skeletal muscle: primary screen against the NCATS Pharmaceutical Collection (AID 1347407);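 also: luminescence of HiBiT knocked into endogenous HLA-B as interferon-induced MHC class I level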
Procedure, shortened: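 Immortalized human myoblasts (C25cl48) with HiBiT knocked into endogenous HLA-B*08:01 were stimulated with 4.0 ng/ml IFN-beta and treated with compounds ([…] top 46 uM) for 24 hrs at 37 C. HiBiT lytic luminescence read.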

[4] = qHTS for inhibitors of adenylyl cyclases using a fission yeast platform: a pilot screen against the NCATS LOPAC library (AID 1347410)
Procedure, shortened: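 S. pombe CHP2027 (AC9-GNAS-PDE4D2) carrying PKA-repressed fbp1-GFP, incubated 18 h at 30C in EMM with LOPAC compounds at up to 57 uM. GFP gain-of-signal read by laser scanning cytometry; DMSO negative control.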

[5] = target: Protein phosphatase 1D (Homo sapiens) (UniProt O15297); test: RapidFire Mass Spectrometry qHTS Assay for Modulators of WT P53-Induced Phosphatase 1 (WIP1) (AID 1347424);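 also: amount of dephosphorylated VEPPL-S-QETFS peptide product formed by WIP1; series mostly up to about 63 µM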
Procedure, shortened: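 10 nM WIP1 preincubated with compounds 1 hr at room temperature in pH 7.5 Tris buffer with 30 mM MgCl2, 1 mM TCEP; 2 uM VEPPL-pS-QETFS phosphopeptide for 5 min, formic acid quench; dephosphorylated product quantified by RapidFire MS against labelled standard.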

[6] = target: Protein phosphatase 1D (Homo sapiens) (UniProt O15297); test: Rhodamine-PBP qHTS Assay for Modulators of WT P53-Induced Phosphatase 1 (WIP1) (AID 1347425)
Procedure, shortened: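 The read-out is the change in Rhodamine-PBP fluorescence (f1 - f0, ex 525/em 598 nm) as Pi is released, read each minute for 11 min. Final reaction: 5 nM WIP1, 10 uM phosphopeptide VEPPL-pS-QETFS, 10 uM Rh-PBP, 50 mM Tris-HCl pH 7.5, 30 mM MgCl2. Compound was preincubated with enzyme for 1 hour at room temperature.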

[7] = Validation qHTS assay for inhibitors of Activation Induced Cytidine Deaminase (AID): UDG Counterscreen signal (AID 1347427)
Procedure, shortened: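 Counterscreen read of UDG activity (2 U/mL, 4/3x) in the FRET deamination format with AID (1 uM, 4/3x), DJC20/DJC23 substrates (250 nM, 4x), 4 h at room temperature. NaOH stop, fluorescence at 560 ex/665 em.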

[8] = target: Single-stranded DNA cytosine deaminase (Homo sapiens) (UniProt Q9GZX7); test: Validation qHTS assay for inhibitors of Activation Induced Cytidine Deaminase (AID): AID signal (AID 1347429)
Procedure, shortened: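 FRET deamination assay: 1 uM AID (4/3x stock) with UDG, compound up to 114 uM, then 250 nM DJC20/DJC23 substrate (4x stock) for 4 hr at room temperature. NaOH added, 30 min; fluorescence read 540/590 nm.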

[9] = Primary qHTS for inhibitors of La Crosse Virus (LACV) - induced cell death in SH-SY5Y cells (AID 1508616);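 also: top concentration of the series differs between compounds; higher means more rescue of cells from virus-induced death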
Procedure, shortened: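 SH-SY5Y cells (6000/well) plated 24 h, then given compounds by pin transfer and LACV at 0.01 MOI for 6 days at 37C. Viability measured by ATPLite luminescence, normalized to infected DMSO and uninfected DMSO.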

[10] = target: Calcium and integrin-binding protein 1 (Homo sapiens) (UniProt Q99828); test: Validation qHTS for Identification of Calcium Integrin Binding protein 1 (CIB1) Competitor (AID 1508618)
Procedure, shortened: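 CIB1-GST (1 uM final) incubated 15 min at room temperature with compounds (up to 114 uM), then FITC-labelled alphaIIb peptide (100 nM) added. FP read (Ex 480/Em 540) after 15 min, pH 7.4 buffer containing 5 mM CaCl2.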

[11] = target: Calcium and integrin-binding protein 1 (Homo sapiens) (UniProt Q99828); test: Primary qHTS for Identification of Calcium Integrin Binding Protein 1 (CIB1) Competitor (AID 1508620);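 also: GST tagged CIB1 binding a fluorescein labelled alphaIIb integrin peptide tracer; top concentration of the series differs between compounds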
Procedure, shortened: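 Fluorescence polarization competition: GST-tagged CIB1 (1 uM final) preincubated with compound 15 min at room temperature, then FITC-labelled alphaIIb peptide (100 nM final) added. After 15 min at room temperature, polarization read at Ex 480/Em 540.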

[12] = qHTS to identify inhibitors of the type 1 interferon - major histocompatibility complex class I in skeletal muscle: primary screen against the NCATS Mechanism Interrogation Plate v5.0 (MIPE) Libary (AID 1347411); also: nearly all actives have a fitted effect of over 65% in size
Procedure, shortened: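 Immortalized human myoblasts (C25cl48) with HiBit knocked into endogenous HLA-B*08:01 were stimulated with 4 ng/ml IFN-beta and given compounds in 11-point 1:3 titration from 46 uM. After 24 h at 37 C, lytic HiBiT luminescence was read.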

Chain of Protein phosphatase 1D (Homo sapiens) (O15297 whole entry, looked up): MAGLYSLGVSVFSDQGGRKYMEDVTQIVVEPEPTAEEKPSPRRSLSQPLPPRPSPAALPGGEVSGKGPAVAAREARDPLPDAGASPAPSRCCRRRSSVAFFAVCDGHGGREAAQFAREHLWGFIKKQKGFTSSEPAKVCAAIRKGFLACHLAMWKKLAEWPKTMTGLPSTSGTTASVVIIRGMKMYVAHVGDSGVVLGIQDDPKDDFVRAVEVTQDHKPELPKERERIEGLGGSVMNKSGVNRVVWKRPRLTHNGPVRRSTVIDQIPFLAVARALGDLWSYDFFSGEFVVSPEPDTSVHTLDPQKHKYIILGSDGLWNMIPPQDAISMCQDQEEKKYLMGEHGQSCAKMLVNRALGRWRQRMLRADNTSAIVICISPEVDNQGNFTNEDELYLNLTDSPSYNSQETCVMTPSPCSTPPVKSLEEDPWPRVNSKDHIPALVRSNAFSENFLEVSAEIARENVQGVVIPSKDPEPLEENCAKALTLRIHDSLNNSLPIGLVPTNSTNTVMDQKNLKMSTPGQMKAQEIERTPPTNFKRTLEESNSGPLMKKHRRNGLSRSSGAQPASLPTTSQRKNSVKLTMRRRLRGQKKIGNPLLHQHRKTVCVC
Chain of Single-stranded DNA cytosine deaminase (Homo sapiens) (Q9GZX7 whole entry, looked up): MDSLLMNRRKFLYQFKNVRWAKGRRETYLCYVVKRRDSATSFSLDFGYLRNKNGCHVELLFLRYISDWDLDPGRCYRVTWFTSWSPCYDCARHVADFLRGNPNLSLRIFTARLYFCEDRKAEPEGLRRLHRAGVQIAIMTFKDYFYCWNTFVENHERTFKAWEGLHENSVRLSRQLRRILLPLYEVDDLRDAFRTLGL
Chain of Lysine-specific demethylase 5B (Homo sapiens) (Q9UGL1 whole entry, looked up): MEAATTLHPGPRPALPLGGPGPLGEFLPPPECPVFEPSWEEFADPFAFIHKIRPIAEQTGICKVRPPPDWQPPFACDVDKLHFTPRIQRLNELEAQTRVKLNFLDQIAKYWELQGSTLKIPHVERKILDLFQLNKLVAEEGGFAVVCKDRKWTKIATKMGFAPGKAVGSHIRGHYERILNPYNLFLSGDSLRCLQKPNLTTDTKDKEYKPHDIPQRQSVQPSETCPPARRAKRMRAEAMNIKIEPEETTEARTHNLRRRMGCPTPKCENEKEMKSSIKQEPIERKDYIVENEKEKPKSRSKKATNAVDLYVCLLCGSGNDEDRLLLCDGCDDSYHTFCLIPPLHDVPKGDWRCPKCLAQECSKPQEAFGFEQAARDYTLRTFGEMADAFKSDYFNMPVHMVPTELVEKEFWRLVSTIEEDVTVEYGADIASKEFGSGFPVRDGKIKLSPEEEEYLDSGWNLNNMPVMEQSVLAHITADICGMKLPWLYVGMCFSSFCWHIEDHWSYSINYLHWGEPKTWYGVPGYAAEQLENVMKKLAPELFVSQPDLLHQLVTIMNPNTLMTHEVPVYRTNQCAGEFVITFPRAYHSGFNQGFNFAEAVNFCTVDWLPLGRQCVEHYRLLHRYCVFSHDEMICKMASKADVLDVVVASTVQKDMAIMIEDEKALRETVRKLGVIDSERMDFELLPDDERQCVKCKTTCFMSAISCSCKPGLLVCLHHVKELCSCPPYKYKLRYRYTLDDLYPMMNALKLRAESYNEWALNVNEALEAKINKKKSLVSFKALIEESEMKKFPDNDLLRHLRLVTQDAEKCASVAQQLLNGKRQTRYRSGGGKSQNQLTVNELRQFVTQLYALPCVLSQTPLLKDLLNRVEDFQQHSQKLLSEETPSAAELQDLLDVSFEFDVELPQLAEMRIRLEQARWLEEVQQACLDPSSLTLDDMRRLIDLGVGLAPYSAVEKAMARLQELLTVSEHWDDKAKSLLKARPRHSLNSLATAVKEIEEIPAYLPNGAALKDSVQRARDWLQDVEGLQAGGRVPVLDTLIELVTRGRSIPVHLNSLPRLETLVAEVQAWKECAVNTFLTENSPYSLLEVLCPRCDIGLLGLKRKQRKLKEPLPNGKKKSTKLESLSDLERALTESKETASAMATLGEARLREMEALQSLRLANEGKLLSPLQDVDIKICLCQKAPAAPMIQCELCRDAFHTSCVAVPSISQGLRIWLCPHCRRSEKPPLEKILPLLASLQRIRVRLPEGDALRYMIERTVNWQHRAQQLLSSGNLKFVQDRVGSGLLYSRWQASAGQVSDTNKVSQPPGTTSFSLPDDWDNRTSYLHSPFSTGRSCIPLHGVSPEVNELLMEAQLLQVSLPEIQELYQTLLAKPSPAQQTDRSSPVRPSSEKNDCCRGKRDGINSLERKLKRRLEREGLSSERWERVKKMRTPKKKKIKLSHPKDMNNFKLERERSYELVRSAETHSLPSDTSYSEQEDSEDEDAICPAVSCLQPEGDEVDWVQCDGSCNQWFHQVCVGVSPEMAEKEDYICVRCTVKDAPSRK
Chain of Calcium and integrin-binding protein 1 (Homo sapiens) (Q99828 whole entry, looked up): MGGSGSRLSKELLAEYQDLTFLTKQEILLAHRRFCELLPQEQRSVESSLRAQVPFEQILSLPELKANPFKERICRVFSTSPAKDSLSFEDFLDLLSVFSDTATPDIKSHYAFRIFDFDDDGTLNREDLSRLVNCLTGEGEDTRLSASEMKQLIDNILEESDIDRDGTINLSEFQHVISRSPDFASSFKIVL

Compound	Potency [1]	Potency [2]	Potency [3]	outcome [4]	Potency [5]	outcome [6]	outcome [7]	Potency [8]	Potency [9]	outcome [10]	Potency [11]	activity change, negative = inhibition [3]	activity change, negative = inhibition [5]	activity change, negative = inhibition [6]	activity change, negative = inhibition [11]	Potency [12]
C[C@@H](O)[C@H]1C(=O)N2C(C(=O)O)=C(SCCN=CN)C[C@H]12	inactive	inactive	inactive	inactive	inactive	inactive	inactive	inactive	inactive	inactive	inactive					
O=c1[nH]c(=O)n([C@H]2C[C@H](O)[C@@H](CO)O2)cc1Br	inactive	inactive	inactive	inactive	inactive	inactive	inactive	inactive	inactive	inactive	inactive					
CCCN(CCC)CCc1cccc2c1CC(=O)N2	inactive		inactive	inactive	inactive	inactive	inactive	inactive	inactive	inactive	inactive					
Cc1scc2c1N(C(=O)CN1CCN(C)CC1)c1ccccc1NC2=O	inactive		inactive	inactive	inactive	inactive	inactive	inactive	inactive	inactive	inactive					
CCNC(=O)N1CCN(CCCC(c2ccc(F)cc2)c2ccc(F)cc2)CC1	inactive		inactive	inactive	inactive	inactive	inactive	inactive	inactive	inactive	inactive					
NC(=O)N1c2ccccc2C=Cc2ccccc21	inactive	inactive	inactive	inactive	inactive	inactive	inactive	inactive	inactive	inactive	inactive					
O=C(O)CN(CCN(CC(=O)O)CC(=O)O)CCN(CC(=O)O)CC(=O)O	inactive	inactive	inactive	inactive	inactive	inactive	inactive	inactive	inactive	inactive	inactive					
NC(Cc1ccc(Cl)cc1)C(=O)O (configuration not stated)	inactive	inactive		inactive			inactive	inactive	inactive	inactive		1.91% [at 0.727 µM]	4.3% [at 0.505 µM]	-2.63% [at 0.575 µM]	-1.79% [at 1.07 µM]	
C[C@]12CCC(=O)C=C1CC[C@@H]1[C@@H]2C(=O)C[C@@]2(C)[C@H]1CC[C@]2(O)C(=O)CO	inactive	inactive	inactive	inactive	inactive	inactive	inactive	inactive	inactive	inactive	inactive					
C(=C\c1ccccc1)/CN1CCN(C(c2ccccc2)c2ccccc2)CC1	inactive	inactive	inactive	inactive	inactive	inactive	inactive	inactive	inactive	inactive	inactive					
CC(=O)[C@@]1(O)CC[C@H]2[C@@H]3CCC4=CC(=O)CC[C@]4(C)[C@H]3CC[C@@]21C	inactive		inactive	inactive	inactive	inactive	inactive	inactive	inactive	inactive	inactive					
CN=C(NC#N)NCCSCc1nc[nH]c1C	inactive		inactive	inactive	inactive	inactive	inactive	inactive	inactive	inactive	inactive					
CCc1c(C)[nH]c2c1C(=O)C(CN1CCOCC1)CC2 (configuration not stated)	inactive		inactive	inactive	inactive	inactive	inactive	inactive	inactive	inactive	inactive					
FC(F)(F)c1ccccc1-n1ccnc1	inactive		inactive	inactive	inactive	inactive	inactive	inactive	inactive	inactive	inactive					
O=C(O)CCCCCCCC(=O)O	inactive	inactive	inactive	inactive	inactive	inactive	inactive	inactive	inactive	inactive	inactive					
CC(C(=O)O)c1ccc(CC2CCCC2=O)cc1 (configuration not stated)	inactive	inactive	inactive	inactive	inactive	inactive	inactive	inactive	inactive	inactive	inactive					
NC(=O)c1cn(Cc2c(F)cccc2F)nn1	inactive		inactive	inactive	inactive	inactive	inactive	inactive	inactive	inactive	inactive					
CCN(CC)CCNC(=O)c1cc(S(C)(=O)=O)ccc1OC	inactive	inactive	inactive	inactive	inactive	inactive	inactive	inactive	inactive	inactive	inactive					
COCCOC(=O)C1=C(C)NC(C)=C(C(=O)OC(C)C)C1c1cccc([N+](=O)[O-])c1 (configuration not stated)	inactive		inactive	inactive	inactive	inactive	inactive	inactive	inactive	inactive						
CCCNC(C)C(=O)Nc1ccccc1C (configuration not stated)	inactive		inactive	inactive	inactive	inactive	inactive	inactive	inactive	inactive						
CC(C)(C)c1ccc(C(=O)CCCN2CCC(OC(c3ccccc3)c3ccccc3)CC2)cc1	inactive		inactive	inactive	inactive	inactive	inactive	inactive	inactive	inactive						
CC(=O)OC(C)C[N+](C)(C)C (configuration not stated)	inactive	inactive	inactive	inactive	inactive	inactive	inactive	inactive	inactive	inactive	inactive					
CN(C)C(=O)Oc1ccc[n+](C)c1	inactive	inactive	inactive	inactive	inactive	inactive	inactive	inactive	inactive	inactive	inactive					
Cc1cccc(C)c1NC(=O)C(C)N (configuration not stated)	inactive		inactive	inactive	inactive	inactive	inactive	inactive	inactive	inactive	inactive					

Compound	Potency [1]	Potency [2]	Potency [3]	outcome [4]	Potency [5]	outcome [6]	outcome [7]	Potency [8]	Potency [9]	outcome [10]	Potency [11]	activity change, negative = inhibition [3]	activity change, negative = inhibition [5]	activity change, negative = inhibition [6]	activity change, negative = inhibition [11]	Potency [12]
CCCCCCCC/C=C\CCCCCCCC(=O)NCc1ccc(O)c(OC)c1	inactive		inactive	inactive	inactive	inactive	inactive	inactive	inactive	inactive	inactive					
Nc1nc(N)c2nc(-c3ccccc3)c(N)nc2n1	39.8 µM (active)	inactive	inactive	inactive	inactive	inactive	inactive		inactive	inactive	inactive					
COc1ccc(CN(CCN(C)C)c2ccccn2)cc1	inactive	inactive	inactive	inactive	inactive	inactive			inactive	inactive	inactive					
Cc1ccc(S(=O)(=O)NC(=O)NN2CCCCCC2)cc1	inactive		inactive	inactive	inactive	inactive	inactive	inactive	inactive	inactive	inactive					
CC(N=C(NC#N)Nc1ccncc1)C(C)(C)C (configuration not stated)		inactive	inactive	inactive	inactive	inactive	inactive	inactive	inactive	inactive	inactive					
COC(=O)C1=C(C)NC(C)=C(C(=O)OC(C)(C)CN(C)CCC(c2ccccc2)c2ccccc2)C1c1cccc([N+](=O)[O-])c1 (configuration not stated)	inactive			inactive	inactive	inactive	inactive	inactive	inactive	inactive						
CCOC(=O)C1=C(C)NC(C)=C(C(=O)OC)C1c1cccc([N+](=O)[O-])c1 (configuration not stated)	inactive			inactive	inactive		inactive	inactive	inactive		inactive					
NC/C=C/C(=O)O		inactive	inactive	inactive	inactive	inactive	inactive	inactive	inactive	inactive						
CCn1nc(C(=O)O)c(=O)c2cc3c(cc21)OCO3	inactive		inactive	inactive	inactive	inactive	inactive	inactive	inactive	inactive	inactive					
C[N+](C)(C)CCCCCCCCCC[N+](C)(C)C		inactive	inactive	inactive	inactive	inactive	inactive	inactive	inactive	inactive	inactive					
CC(C)COCC(CN(Cc1ccccc1)c1ccccc1)N1CCCC1 (configuration not stated)		inactive	inactive	inactive	inactive	inactive	inactive	inactive	inactive	inactive	inactive					
COC(=O)[C@@H](N)Cc1ccc(O)c(O)c1		inactive	inactive	inactive	inactive	inactive	inactive	inactive	inactive	inactive						
CC(C)NNC(=O)c1ccncc1		inactive	inactive	inactive	inactive	inactive	inactive	inactive	inactive	inactive	inactive					
CC(C)(Oc1ccc(CCNC(=O)c2ccc(Cl)cc2)cc1)C(=O)O	inactive			inactive	inactive	inactive	inactive	inactive	inactive	inactive	inactive					
Cc1cc(C)c(/C=C2\C(=O)Nc3ccccc32)[nH]1	inactive			inactive	inactive	inactive	inactive		inactive		inactive					inactive
COCCc1ccc(OCC(O)CNC(C)C)cc1 (configuration not stated)		inactive	inactive	inactive	inactive	inactive	inactive	inactive	inactive	inactive	inactive					
COCC(=O)O[C@]1(CCN(C)CCCc2nc3ccccc3[nH]2)CCc2cc(F)ccc2[C@@H]1C(C)C	inactive			inactive	inactive	inactive	inactive	inactive	inactive	inactive	inactive					
CCC(=O)c1ccc2c(c1)N(CCCN(C)C)c1ccccc1S2		inactive	inactive	inactive	inactive	inactive	inactive	inactive	inactive	inactive	inactive					
COc1cc2c(cc1OC)-c1cc(=Nc3c(C)cc(C)cc3C)n(C)c(=O)n1CC2	inactive			inactive	inactive	inactive	inactive	inactive	inactive	inactive						
CCN(CC)CCCN(c1ccccc1)C1Cc2ccccc2C1		inactive	inactive	inactive	inactive	inactive	inactive	inactive	inactive	inactive						
O=C(CCCN1CCC(O)(c2cccc(C(F)(F)F)c2)CC1)c1ccc(F)cc1		inactive	inactive	inactive	inactive	inactive	inactive	inactive	inactive	inactive						
CSc1ccc(C(=O)c2[nH]c(=O)[nH]c2C)cc1	inactive		inactive	inactive	inactive	inactive	inactive	inactive		inactive	inactive					
Cc1ccc(=O)n(-c2ccccc2)c1		inactive	inactive	inactive	inactive	inactive	inactive	inactive	inactive	inactive	inactive					
